Compound activity as filed in PubChem.
Shown are actives, neighbours in structure and some others; about 0.9% of the full set was active somewhere.
TDP1 inh: inhibitors of human tyrosyl-DNA phosphodiesterase TDP1; Q9NUW8; recombinant TDP1, AlphaScreen DNA substrate cleavage; Potency, µM (series often up to 130 µM), hits mostly inhibitors; actives 0.28% (n = 350,000); AID 485290; also: nearly all actives have a fitted effect of over 40% in size
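E. coli-derived human Tdp1, 1 nM final. Cpd preinc 15 min RT; substrate 15 nM final, 5 min RT; AS bead mix 10 ug/ml final, 10 min RT. Signal loss = tyrosine-FITC cleavage. No-enzyme wells = max signal.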
APEX1 inh: inhibitors of human APE1 endonuclease; P27695; recombinant APE1, TAMRA/BHQ-2 abasic DNA cleavage fluorescence; Potency, µM (series often up to 65.8 µM), hits mostly inhibitors; actives 0.35% (n = 350,000); AID 2517; also: nearly all actives have a fitted effect of over 55% in size
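Compound pre-exposure to 0.75 nM APE1, 15 min at ambient temperature. Reaction initiated with 50 nM TAMRA/BHQ-2 THF substrate, read immediately in kinetic mode, 525 nm excitation, 598 nm emission.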
BLM helicase inh: inhibitors of human Bloom syndrome helicase BLM. P54132. AID 2528. Potency, µM (doses to about 56.1 µM), actives largely listed as inhibitors. recombinant BLM DNA unwinding, fluorescence dequenching. actives 0.2% (n = 350,000); also: nearly all actives have a fitted effect of over 35% in size
KAT2A inh: GCN5L2 (KAT2A) acetyltransferase inhibition; GCN5L2 HAT assay, ThioGlo1 CoA-SH fluorescence; Q92830; actives 0.21% (n = 390,000); Potency, µM (highest dose often 58.9 µM), most hits filed as inhibitors
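Enzyme at 20nM final was mixed with library compounds for 15 min at room temperature. Peptide H3(1-25) at 75uM, acetyl-CoA at 70uM and ThioGlo1 at 50uM were then added. Plates were read immediately and after 20 min (Ex340nm/Em540nm).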
RECQ1 helicase: RECQ1 (human) helicase inhibition; actives 0.54% (n = 240,000); RECQ1 DNA unwinding, red fluorescence kinetic read; P46063; AID 2549; Potency, µM (titrated, usually from 57.3 µM), actives largely listed as inhibitors; also: nearly all actives have a fitted effect of over 30% in size
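50 nM RECQ1T1 preincubated 15 min with compound in Tris pH 8.0 buffer with MgCl2, DTT, Tween-20 and 2.5 ug/ml poly(dI-dC); started with 200 nM TAMRA/BHQ-2 forked duplex and 2 mM ATP. Unwinding read as fluorescence (525/598 nm), two reads 2 h apart.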
Lamin A splicing: changes lamin A minigene splicing in HeLa cells; HeLa LMNA splicing GFP/RFP minigene ratio, 48 h; Potency, µM (top dose mostly 46.1 µM), usual class: inhibitors; actives 0.01% (n = 200,000); active = well fitted inhibition curve with a large enough effect in the signal ratio, with a control signal flat, not every such curve was filed as active; inconclusive = small, poorly fitted or top-dose-only effect, or effect the other way, or a change in a side signal; the % refers to the signal ratio
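Read-out is the ratio of GFP to DsRed2 object intensity, acquired by 488 nm laser-scanning cytometry on HeLa lamin A-EGFP minigene reporter cells. Compound incubation 48 hrs at 37 °C in Opti-MEM with 2% FBS; DMSO 0.5% final.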
A number is an active result; – = inactive; ? = inconclusive; · = not tested or not shown; ! = not active in a repeat. Unless noted, calls follow the shape of the dose curve; as a rule, active = well fitted curve in the direction sought with a large enough effect; inconclusive = small, poorly fitted or top-dose-only effect, or another doubt; inactive = no such curve, though single readings can be large; an effect the other way counts as inactive or inconclusive.

SMILES	TDP1 inh	APEX1 inh	BLM helicase inh	KAT2A inh	RECQ1 helicase	Lamin A splicing
CC[C@H](C)[C@H](NC(=O)[C@H](CC(C)C)NC(=O)[C@@H](N)CO)C(=O)NCC(=O)N[C@@H](CCCCN)C(=O)N[C@H](C(=O)O)C(C)C	–	–	–	–	–	·
CCOc1cc(/C=N/N=C2/NC(=O)C(CC(=O)O)S2)ccc1OCc1ccc(Cl)cc1Cl (configuration not stated)	20µM	?	–	–	–	?
COc1ccc2cc(C(=O)Nc3ccccc3)sc(=O)c2c1OC	16µM	–	–	–	–	–
Cc1ccc(NC(=O)CN(C)S(=O)(=O)c2cnc[nH]2)c(C)c1	–	–	–	–	·	·
CC(=O)OC[C@]12CC[C@H]3[C@@](C)(CC[C@H]4C(C)(C)CCC[C@]34C)[C@@H]1C[C@H](C1=CC(=O)O[C@@H]1OC(C)=O)O2	–	13µM	·	–	·	·
NCCC[C@@H](CC(=O)N[C@@H]1CCNC[C@H]1C(=O)N[C@H](CC(=O)N[C@@H](CCC(=O)O)CC(=O)O)Cc1ccccc1)NC(=O)C[C@H](CO)NC(=O)[C@@H]1CCCC[C@H]1N	–	–	–	·	–	·
O=C(CSc1nnc(CNC(=O)c2c(F)cccc2F)o1)NCc1ccco1	50µM	11µM	–	–	·	·
O=C(c1ccc(S(=O)(=O)NCc2ccco2)cc1)N1CCCC1	–	–	–	–	–	?
Nc1nc(-c2ccc3c(c2)OCCO3)c(CC(=O)O)s1	–	–	–	35µM	·	·
CC1(C)CC(=O)C(N=Nc2cc(S(=O)(=O)N3CCOCC3)ccc2Cl)=C(O)C1	?	10µM	–	–	–	·
Nc1ccccc1S(=O)(=O)Nc1cccc2cccnc12	–	?	–	–	–	·
CC(=O)NC(CC(=O)OCC(=O)c1ccc(NC(=O)CC(C)C)cc1)c1ccccc1 (configuration not stated)	45µM	?	·	–	·	·
COc1ccc(N=c2nc(-c3ccc(C)cc3)n(-c3ccccc3)s2)cc1	–	·	·	·	·	·
Cc1ccc(CSc2nnc(-c3cccc4ccccc34)o2)cc1	45µM	–	·	–	·	·
COc1ccc(-c2ccc3c(N)c(C(=O)NCc4ccc(Cl)cc4)sc3n2)cc1	·	·	–	20µM	·	·
COC(=O)Nc1ccc(S(=O)(=O)N2CCCC(C(=O)N3CCOCC3)C2)cc1 (configuration not stated)	·	–	–	–	–	·
Cc1ccc(C(c2sc3nc(-c4ccco4)nn3c2O)N2CCN(Cc3ccccc3)CC2)cc1 (configuration not stated)	–	·	–	–	·	?
O=C(O)c1cc(-c2ccc(/C=C3\NC(=O)N(c4ccc(Cl)cc4)C3=O)o2)ccc1Cl	6.3µM	25µM	–	–	?	–
CC(C)(C)c1ccc(S(=O)(=O)/N=C2\C=C(NS(=O)(=O)c3ccccc3)C(=O)c3ccccc32)cc1	–	–	–	?	·	·
Cc1ccc(CCNC(=O)c2cc3c(s2)-c2ccccc2OC3)cc1	40µM	·	–	–	·	·
CC(=O)OCC1=C(C(=O)O)N2C(=O)C(NC(=O)CC(C)c3ccccc3)C2SC1 (configuration not stated)	–	–	·	–	·	·
COc1ccc(C2C=C3CN(C(=O)OC(C)(C)C)S(=O)(=O)C3CC2OC(=O)c2cccc(C)c2)cc1 (configuration not stated)	–	–	–	·	–	·
C=CC1=C(C)C2=Cc3c(C=C)c(C)c4[n]3[Sn+2][n]3c(c(C)c(CCC(=O)O)c3=CC3=NC(=C4)C(C)=C3CCC(=O)O)=CC1=N2	?	8.9µM	–	?	40µM	·
O=C(COC(=O)Cc1cccc(C(F)(F)F)c1)NC(=O)NC1CCCC1	–	–	·	–	·	·
Cc1c(P(=S)(c2ccccc2)c2ccccc2)c2ccccc2n1C(=O)NCc1ccc(F)cc1	–	·	·	·	·	·
SMILES	TDP1 inh	APEX1 inh	BLM helicase inh	KAT2A inh	RECQ1 helicase	Lamin A splicing
O=C(O)/C=C\c1ccc(O)c(O)c1	–	–	–	–	–	–
COc1ccc(-c2nn(-c3ccccc3)cc2/C=C2/SC(=S)N(CCC(=O)O)C2=O)cc1	·	17µM	–	?	·	·
O=S(=O)(c1ccc2c(c1)OCCO2)N1CCN(S(=O)(=O)c2ccc3nc(Cl)c(Cl)nc3c2)CC1	–	·	·	·	·	·
O=C1Oc2ccccc2C(=O)C1C(CC(O)c1ccc(-c2ccc(Br)cc2)cc1)c1ccccc1 (configuration not stated)	·	·	–	22µM	·	·
COc1ccc(-c2nc3ccccc3c(=O)n2Cc2ccccc2)cc1OCc1ccc(NC(C)=O)cc1	–	·	·	·	·	·
COC(=O)C1=NN(C(=O)c2ccc(Cl)cc2)C(O)(c2ccccc2)C1 (configuration not stated)	–	–	–	1.4µM	–	–
COc1ccc(C2=Nn3c(nnc3-c3ccccc3OC)SC2)c(OC)c1	–	–	–	·	–	·
CC(C)(C)n1ncc2c(=O)n(Cc3cc(F)ccc3Cl)cnc21	·	–	·	·	·	·
Cc1ccc(S(=O)(=O)/N=C2\C=C(Nc3cccc(C(=O)O)c3)C(=O)c3ccccc32)c(C)c1	–	–	25µM	–	·	·
O=C(Nc1cc(C(F)(F)F)ccc1Cl)C(O)Cc1ccccc1 (configuration not stated)	–	·	·	·	·	·
NC(=O)C1CCN(c2nc(-c3ccc(N4CCCCC4)nc3)cs2)CC1	·	–	·	·	·	·
Cc1ccc(C(c2nnnn2C2CCCCC2)N2CCN3CCCC3C2)cc1 (configuration not stated)	–	–	–	0.89µM	–	–
Cc1cccc(C=Nc2ccc3c4c(cccc24)CC3)c1O	–	–	–	20µM	–	–
COc1c(O)c(O)cc2c1oc1c3ccccc3oc(=O)c21	–	28µM	14µM	·	11µM	·
CCOC(=O)c1cc(-c2ccc(/C=C3/C(=O)N(c4ccc(C(=O)O)cc4)N=C3C)o2)ccc1Cl	·	8.4µM	–	–	·	·
Cn1c2cc(C#N)sc2c2cnn(Cc3ccccc3F)c(=O)c21	–	·	·	·	·	·
O=C(CN1C(=O)S/C(=C/c2cccs2)C1=O)N1CCCC1	–	–	·	–	·	·
Cc1cccc(N2CCN(C(=O)c3ccc4c(c3)NC(=O)C(CSCc3cccc(F)c3)N4)CC2)c1C (configuration not stated)	–	–	–	28µM	·	·
O=C(O)c1ccc(N/N=C/c2ccc(-c3cc(Cl)ccc3Cl)o2)cc1	71µM	?	–	–	–	·
CC(=O)N1CCc2cc(S(=O)(=O)Nc3ccc(C)c(C)c3)ccc21	–	·	·	·	·	·
COc1cccc2cc(-c3cc(=O)oc4ccc(OCC(C)=O)cc34)oc12	–	–	–	?	·	·
Cc1cccc(C)c1-n1c(SCC(=O)Nc2ccc(F)cc2)nnc1-c1cccc([S+](=O)([O-])N2CCCC2)c1	·	–	·	·	·	·
Cc1cccc(/C(N)=N/OC(=O)CCCc2ccccc2)c1	56µM	–	–	–	·	·
